According to PubChem BioAssay (NCI):
Compounds without any hit were thinned out: in the full panel of roughly 83,000, 20% have a hit.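 Percent growth is the endpoint: 0 to 100 indicates growth inhibition (40 means 60% inhibition), 0 means no net growth, and negative values indicate cell death.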 Values without a mark were called inactive.

The compounds below were run on OVCAR-5 ovarian (assay: NCI-60 one-dose screen, 48 h (100 = growth as untreated, 0 = no growth, -100 = all killed)). Details: 10 µM.
Method: Growth inhibition of the OVCAR-5 human tumor cell line is measured as a screen for anti-cancer activity. Cells are grown in 96 well plates and exposed to the test compound for 48 hours. Compounds are tested at a single concentration, which is 10^-5 M for most compounds. The reported endpoint is percent growth (GI% or GIPRCNT), where numbers from 0 - 100% represent growth inhibition, and numbers from -100% - 0 represent cell death. For example, a value of 40 represents 60% growth inhibition. A value of 0 means no net growth occurred over the course of the experiment. A value of -40 indicates 40% of cells at the beginning of the experiment died by the end of the experiment. A value of -100 means all cells are dead at the end of the experiment.
NCI-60 Human Tumor Cell Lines Screen was performed using the standard one-dose NCI protocol, which is described in more detail at https://dtp.cancer.gov/discovery_development/nci-60/default.htm.
Compounds with GIPRCNT values below 10 were considered active. Activity score was based on GIPRCNT using the following formula: […]
Score is 0 for GIPRCNT values of 100 or above, 50 for GIPRCNT values of 0, and 100 for GIPRCNT values of -100.

How did the growth turn out when `CC1CCCCN1C(=S)Nc1ccc(S(=O)(=O)N2CCCCC2)cc1` (stereo not given) was run?
The growth was 100%.

Which growth does the source give for `CC(C)COC(=O)COC(=O)OCCOCCOC(=O)OCC(=O)OCC(C)C` here?
The growth was 101%.

How did the growth turn out when `CCC/C=C(/C(C)=O)C(=O)OCC` was run?
Its growth is 92.7%.

How did the growth turn out when `CC1CCC2C(C)(C)C3CC12CC1OC13C` (stereo not given) was run?
The growth was 105%.

With `Brc1cnc2ccccc2c1` as the compound, how does the growth read?
The growth was 96.3%.

With `CCCCCCCCCCCCCCCCC1CC(=O)OC1=O` (stereo not given) as the compound, how does the growth read?
Its growth is 102%.

How did the growth turn out when `COc1ccccc1N=Nc1c(O)ccc2cc(S(=O)(=O)O)ccc12` was run?
Its growth is 103%.

For `COc1ccc(Oc2c(I)cc(CC(NC(C)=O)C(=O)O)cc2I)cc1` (stereo not given), which growth is on record?
The growth was 91.7%.

For `CNC(=S)NC(C)(C)C`, which growth is on record?
The growth was 121%.

Which growth does the source give for `CCOc1ccc(I)cc1` here?
The growth was 94%.

Which growth does the source give for `CCC/C=C(\C)C(C)(C#N)C(=O)OCC` (stereo not given) here?
The growth was 110%.

For `Cc1cccc([N+](=O)[O-])c1Cl`, which growth is on record?
Its growth is 96.4%.

`CC1=CC(C)(C)NC(=S)N1c1ccc(S(=O)(=O)O)c2cccc(S(=O)(=O)O)c12` was tested. Which growth did it give?
Its growth is 105%.

How did the growth turn out when `CC(=O)/C(Cc1ccccc1)=N/O` was run?
The growth was 97.7%.

For `O=C(CC(=O)c1ccccc1O)c1ccccc1`, which growth is on record?
Its growth is 101%.

With `CC(=O)OCC(=O)[C@@]1(O)CC[C@H]2[C@@H]3CC[C@@H]4C[C@H](O)CC[C@]4(C)[C@H]3C(=O)C[C@@]21C` as the compound, how does the growth read?
Its growth is 112%.

Which growth does the source give for `COC(=O)C(O)c1ccccc1` (stereo not given) here?
Its growth is 97.6%.

How did the growth turn out when `CN(C)c1ccc(C(c2ccc(O)cc2)c2ccc(N(C)C)cc2)cc1` was run?
Its growth is 98.6%.

`O=C(O)CSCSCC(=O)O` was tested. Which growth did it give?
The growth was 101%.

How did the growth turn out when `Cc1cc(N2CCC(N3CCCC3)CC2)nc(/N=C(\N)Nc2ccc(Cl)c(Cl)c2)n1` was run?
Its growth is 19%.

How did the growth turn out when `O=P(O)(O)OCC(O)CO` (stereo not given) was run?
The growth was 101%.

With `CSC[C@H](NC(=O)COc1cccc2cnccc12)C(=O)NC(Cc1ccccc1)C(O)C(=O)N1CSC[C@H]1C(=O)NC(C)(C)C` (stereo not given in full) as the compound, how does the growth read?
The growth was 91.7%.

How did the growth turn out when `COc1cccc(/C=N/NC(=S)NC2CC3CCC2C3)c1O` (stereo not given) was run?
Its growth is 85.1%.

For `Cc1cc(=O)n(-c2ccc(F)cc2)[nH]1`, which growth is on record?
The growth was 94.9%.

With `N#CC(=Nc1cccc(F)c1)C1=C(O)c2ccccc2C1=O` as the compound, how does the growth read?
The growth was 103%.

For `N#CC1(Nc2ccc3c4c(cccc24)CC3)CCCCC1`, which growth is on record?
Its growth is 110%.

Which growth does the source give for `O=C1C=C(Nc2ccc([N+](=O)[O-])cc2)c2ccccc2C1=O` here?
Its growth is 86.9%.

For `CCOC(=O)CNN`, which growth is on record?
Its growth is 112%.

`CC(=O)NCc1cc(C)c(C)cc1C` was tested. Which growth did it give?
Its growth is 95.5%.

With `COc1cc(/C=N\Nc2ccccc2)ccc1OC(=O)c1ccccc1` as the compound, how does the growth read?
The growth was 64.4%.

With `CC[N+](C)(CC)CCO` as the compound, how does the growth read?
Its growth is 100%.

How did the growth turn out when `CSc1[nH]c(=O)ncc1F` was run?
Its growth is 102%.

`Cc1cccc(CO)c1` was tested. Which growth did it give?
Its growth is 107%.

Which growth does the source give for `C=CCNC(=O)c1ccc(OC)cc1` here?
Its growth is 103%.

`Cc1cccc(C(=O)N(C(C)C)C(C)C)c1` was tested. Which growth did it give?
Its growth is 98%.

How did the growth turn out when `S=c1nn[nH]c2ccccc12` was run?
The growth was 105%.

`Cc1nc2ccccc2c(C(=O)O)c1O` was tested. Which growth did it give?
The growth was 91.4%.

With `O=C(O)CCCCNC(=O)c1ccccc1` as the compound, how does the growth read?
The growth was 116%.

With `CN(C)c1ccc2oc(=O)c3ccccc3c2c1` as the compound, how does the growth read?
Its growth is 91.9%.

How did the growth turn out when `CN1C(=O)CN2CCc3ccccc3C2c2cc(Cl)ccc21` (stereo not given) was run?
The growth was 83.9%.
